# According to PubChem BioAssay AID1159580 (chemical genetic matrix, 2015):
# Several values for one entry are separate records, joined by “and”; a condition that tells them apart may be missing. Equal entries are not always repeated. Hit rate of the full screen: of about 5,500 compounds, about 2,000 (36%) were called active. Roughly 18% stayed inconclusive and do not appear here. Cut-off read from the data, not from the text of the source: active = normalized growth mostly below about 0.91 (no sharp cut-off); inconclusive = no clear call, values can overlap the other calls; inactive = mostly above about 0.92. The list shows a part of the results.
# Experiment: chemical genetic growth profiling, strain panel (AID 1159580);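 note: tested at 20 µM; growth read once vehicle control cultures reached saturation at 30 °C; 1 = growth at the plate median or of vehicle wells; lower values mean less growth of the strain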
# Details: S. cerevisiae deletion strains, growth OD
compound,measurement,setting,value
C1CCC(C(CC2CCCCN2)C2CCCCC2)CC1 (stereo not drawn),normalized growth,"locus YAL013W, strain DEP1, stronger effect = lower value",0.789 (active)
same,normalized growth,"locus YAL021C, strain ccr4, stronger effect = lower value",0.628 (active)
same,normalized growth,"locus YAL026C, strain drs2, stronger effect = lower value",0.0926 (active)
same,normalized growth,"locus YAL030W, strain snc1, stronger effect = lower value",0.986 (inactive)
same,normalized growth,"locus YBL061C, strain skt5, stronger effect = lower value",0.935 (inactive)
same,normalized growth,"locus YBR009C, strain hhf1, stronger effect = lower value",0.955 (inactive)
same,normalized growth,"locus YBR021W, strain FUR4, stronger effect = lower value",0.219 (active)
same,normalized growth,"locus YBR023C, strain chs3, stronger effect = lower value",0.884 (active)
same,normalized growth,"locus YBR171W, strain sec66, stronger effect = lower value",0.973 (inactive)
same,normalized growth,"locus YBR229C, strain ROT2, stronger effect = lower value",0.99 (inactive)
same,normalized growth,"locus YBR231C, strain swc5, stronger effect = lower value",0.554 (active)
same,normalized growth,"locus YBR279W, strain paf1, stronger effect = lower value",0.969 (inactive)
same,normalized growth,"locus YCL011C, strain gbp2, stronger effect = lower value",0.97 (inactive)
same,normalized growth,"locus YCL016C, strain dcc1, stronger effect = lower value",0.955 (inactive)
same,normalized growth,"locus YCL029C, strain bik1, stronger effect = lower value",0.873 (active)
same,normalized growth,"locus YCL061C, strain MRC1, stronger effect = lower value",0.992 (inactive)
same,normalized growth,"locus YCL069W, strain vba3, stronger effect = lower value",0.965 (inactive)
same,normalized growth,"locus YCR088W, strain abp1, stronger effect = lower value",0.96 (inactive)
same,normalized growth,"locus YDL005C, strain med2, stronger effect = lower value",0.983 (inactive)
same,normalized growth,"locus YDL035C, strain GPR1, stronger effect = lower value",0.493 (active)
same,normalized growth,"locus YDL040C, strain nat1, stronger effect = lower value",0.978 (inactive)
same,normalized growth,"locus YDL074C, strain BRE1, stronger effect = lower value",0.585 (active)
same,normalized growth,"locus YDL101C, strain DUN1, stronger effect = lower value",0.173 (active)
same,normalized growth,"locus YDL134C, strain PPH21, stronger effect = lower value",0.209 (active)
same,normalized growth,"locus YDL185W, strain tfp1, stronger effect = lower value",1.01 (inactive)
same,normalized growth,"locus YDL192W, strain arf1, stronger effect = lower value",0.0725 (active)
same,normalized growth,"locus YDR001C, strain nth1, stronger effect = lower value",0.967 (inactive)
same,normalized growth,"locus YDR069C, strain doa4, stronger effect = lower value",0.706 (active)
same,normalized growth,"locus YDR101C, strain arx1, stronger effect = lower value",0.911 (active)
same,normalized growth,"locus YDR137W, strain rgp1, stronger effect = lower value",1.32 [resistant] (active)
same,normalized growth,"locus YDR159W, strain sac3, stronger effect = lower value",0.965 (inactive)
same,normalized growth,"locus YDR162C, strain NBP2, stronger effect = lower value",0.0586 (active)
same,normalized growth,"locus YDR195W, strain ref2",1.13 (inactive)
same,normalized growth,"locus YDR297W, strain sur2, stronger effect = lower value",0.987 (inactive)
same,normalized growth,"locus YDR318W, strain mcm21, stronger effect = lower value",0.646 (active)
same,normalized growth,"locus YDR334W, strain swr1, stronger effect = lower value",0.972 (inactive)
same,normalized growth,"locus YDR335W, strain msn5, stronger effect = lower value",0.957 (inactive)
same,normalized growth,"locus YDR388W, stronger effect = lower value",0.125 (active)
same,normalized growth,"locus YDR392W, strain spt3, stronger effect = lower value",0.871 (inactive)
same,normalized growth,"locus YDR502C, strain sam2, stronger effect = lower value",0.594 (active)
same,normalized growth,"locus YEL003W, strain gim4, stronger effect = lower value",0.946 (inactive)
same,normalized growth,"locus YEL037C, strain rad23, stronger effect = lower value",0.974 (inactive)
same,normalized growth,"locus YEL061C, strain CIN8 (second series), stronger effect = lower value",0.973 (inactive)
same,normalized growth,"locus YEL061C, strain CIN8, stronger effect = lower value",0.658 (active)
same,normalized growth,"locus YER015W, strain faa2, stronger effect = lower value",0.979 (inactive)
same,normalized growth,"locus YER016W, strain bim1, stronger effect = lower value",0.972 (inactive)
same,normalized growth,"locus YER110C, stronger effect = lower value",0.935 (inactive)
same,normalized growth,"locus YER111C, strain swi4, stronger effect = lower value",0.991 (inactive)
same,normalized growth,"locus YER155C, strain BEM2 (second series), stronger effect = lower value",0.912 (inactive)
same,normalized growth,"locus YER155C, strain BEM2, stronger effect = lower value",0.957 (inactive)
same,normalized growth,"locus YER167W, strain BCK2, stronger effect = lower value",0.718 (active)
same,normalized growth,"locus YFR010W, strain ubp6, stronger effect = lower value",0.601 (active)
same,normalized growth,"locus YGL078C, strain dbp3, stronger effect = lower value",0.999 (inactive)
same,normalized growth,"locus YGL086W, strain mad1, stronger effect = lower value",0.333 (active)
same,normalized growth,"locus YGL167C, strain pmr1, stronger effect = lower value",0.989 (inactive)
same,normalized growth,"locus YGL173C, strain kem1, stronger effect = lower value",0.962 (inactive)
same,normalized growth,"locus YGL227W, strain vid30, stronger effect = lower value",0.991 (inactive)
same,normalized growth,"locus YGL240W, strain doc1, stronger effect = lower value",0.989 (inactive)
same,normalized growth,"locus YGL248W, strain PDE1, stronger effect = lower value",0.227 (active)
same,normalized growth,"locus YGL253W, strain hxk2, stronger effect = lower value",0.973 (inactive)
same,normalized growth,"locus YGR135W, strain pre9, stronger effect = lower value",0.501 (active)
same,normalized growth,"locus YGR252W, strain gcn5, stronger effect = lower value",0.271 (active)
same,normalized growth,"locus YHR013C, strain ard1, stronger effect = lower value",0.842 (active)
same,normalized growth,"locus YHR027C, strain rpn1, stronger effect = lower value",0.987 (inactive)
same,normalized growth,"locus YHR030C, strain SLT2, stronger effect = lower value",0.0919 (active) and 1.01 (inactive)
same,normalized growth,"locus YHR079C, strain IRE1 (second series), stronger effect = lower value",0.93 (inactive)
same,normalized growth,"locus YHR079C, strain IRE1, stronger effect = lower value",1.02 (inactive)
same,normalized growth,"locus YHR094C, strain hxt1, stronger effect = lower value",1.01 (inactive)
same,normalized growth,"locus YHR129C, strain ARP1, stronger effect = lower value",0.742 (active)
same,normalized growth,"locus YHR142W, strain chs7, stronger effect = lower value",0.774 (active)
same,normalized growth,"locus YHR200W, strain rpn10, stronger effect = lower value",0.922 (inactive)
same,normalized growth,"locus YIL066C, strain RNR3, stronger effect = lower value",0.504 (active)
same,normalized growth,"locus YIL073C, strain SPO22, stronger effect = lower value",0.124 (active)
same,normalized growth,"locus YIL125W, strain kgd1, stronger effect = lower value",1.02 (inactive)
same,normalized growth,"locus YIR030C, strain dcg1, stronger effect = lower value",0.897 (active)
same,normalized growth,"locus YJL092W, strain hpr5, stronger effect = lower value",0.984 (inactive)
same,normalized growth,"locus YJL095W, strain BCK1 (second series), stronger effect = lower value",0.927 (inactive)
same,normalized growth,"locus YJL095W, strain BCK1, stronger effect = lower value",0.169 (active) and 1.01 (inactive)
same,normalized growth,"locus YJL115W, strain asf1, stronger effect = lower value",0.984 (inactive)
same,normalized growth,"locus YJL129C, strain trk1, stronger effect = lower value",0.953 (inactive)
same,normalized growth,"locus YJL134W, strain LCB3, stronger effect = lower value",0.996 (inactive)
same,normalized growth,"locus YJL154C, strain vps35, stronger effect = lower value",0.964 (inactive)
same,normalized growth,"locus YJL164C, strain tpk1, stronger effect = lower value",0.968 (inactive)
same,normalized growth,"locus YJL166W, strain qcr8, stronger effect = lower value",0.984 (inactive)
same,normalized growth,"locus YJL168C, strain set2, stronger effect = lower value",0.731 (active)
same,normalized growth,"locus YJL187C, strain SWE1 (second series), stronger effect = lower value",0.521 (active)
same,normalized growth,"locus YJL187C, strain SWE1, stronger effect = lower value",0.973 (inactive)
same,normalized growth,"locus YJR043C, strain POL32, stronger effect = lower value",0.722 (active)
